Source: PubChem BioAssay (NCATS)
Records with an inconclusive call do not appear. Where a call stands in place of a potency, no number is given. Active and inactive are the calls of the source. Calls follow the shape of the dose curve; as a rule, active = well fitted curve in the direction sought with a large enough effect; inconclusive = small, poorly fitted or top-dose-only effect, or another doubt; inactive = no such curve, though single readings can be large; an effect the other way counts as inactive or inconclusive.

Experiments:
[1] = target: Lysine-specific demethylase 5B (Homo sapiens) (UniProt Q9UGL1); assay: Optimization screen for KDM5B Histone Demethylases FDH coupled qHTS against the LOPAC library (AID 1347166)
Chain of Lysine-specific demethylase 5B (Homo sapiens) (Q9UGL1 whole entry, looked up): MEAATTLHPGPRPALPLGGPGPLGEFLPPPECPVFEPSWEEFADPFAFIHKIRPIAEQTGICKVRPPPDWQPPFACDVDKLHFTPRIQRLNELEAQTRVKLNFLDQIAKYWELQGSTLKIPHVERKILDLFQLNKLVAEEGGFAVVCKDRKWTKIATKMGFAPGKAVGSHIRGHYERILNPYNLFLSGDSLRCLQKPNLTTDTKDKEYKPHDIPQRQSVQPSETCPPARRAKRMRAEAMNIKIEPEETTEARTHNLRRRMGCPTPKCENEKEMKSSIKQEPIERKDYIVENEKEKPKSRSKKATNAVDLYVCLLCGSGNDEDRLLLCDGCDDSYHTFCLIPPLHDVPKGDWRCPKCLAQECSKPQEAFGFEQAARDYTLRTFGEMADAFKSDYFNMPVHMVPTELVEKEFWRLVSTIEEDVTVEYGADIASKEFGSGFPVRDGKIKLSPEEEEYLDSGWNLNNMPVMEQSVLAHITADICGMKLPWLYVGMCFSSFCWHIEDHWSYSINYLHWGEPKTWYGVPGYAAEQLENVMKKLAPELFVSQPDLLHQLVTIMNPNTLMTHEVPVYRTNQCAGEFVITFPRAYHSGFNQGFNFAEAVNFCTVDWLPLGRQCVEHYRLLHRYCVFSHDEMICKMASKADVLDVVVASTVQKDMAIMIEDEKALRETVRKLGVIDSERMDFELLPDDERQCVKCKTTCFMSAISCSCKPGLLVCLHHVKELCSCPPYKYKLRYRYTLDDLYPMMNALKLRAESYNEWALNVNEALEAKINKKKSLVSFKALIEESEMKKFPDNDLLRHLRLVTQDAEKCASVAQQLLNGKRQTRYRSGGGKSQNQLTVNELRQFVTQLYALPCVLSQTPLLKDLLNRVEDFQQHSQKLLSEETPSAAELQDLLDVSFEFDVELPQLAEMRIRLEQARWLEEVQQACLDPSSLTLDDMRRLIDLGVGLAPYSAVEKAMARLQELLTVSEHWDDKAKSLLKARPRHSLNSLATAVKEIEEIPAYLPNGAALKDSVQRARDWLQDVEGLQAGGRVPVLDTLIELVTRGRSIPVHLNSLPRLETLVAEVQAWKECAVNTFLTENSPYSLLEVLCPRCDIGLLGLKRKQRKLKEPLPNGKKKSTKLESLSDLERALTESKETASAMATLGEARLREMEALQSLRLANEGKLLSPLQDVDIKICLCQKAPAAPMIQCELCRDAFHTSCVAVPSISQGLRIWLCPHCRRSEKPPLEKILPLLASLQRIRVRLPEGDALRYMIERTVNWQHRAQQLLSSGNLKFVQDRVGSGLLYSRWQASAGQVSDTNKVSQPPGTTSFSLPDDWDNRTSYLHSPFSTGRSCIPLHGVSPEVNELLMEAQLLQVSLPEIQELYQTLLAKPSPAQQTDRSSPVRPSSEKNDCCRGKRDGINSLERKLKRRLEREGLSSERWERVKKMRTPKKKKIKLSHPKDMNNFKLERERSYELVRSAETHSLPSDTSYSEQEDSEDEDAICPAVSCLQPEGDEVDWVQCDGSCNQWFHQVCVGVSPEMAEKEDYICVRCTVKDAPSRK
Outline: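 KDM5BDeltaAP (200nM final) preincubated 10 min with compound, then 12.5uM H3K4Me3, 25uM a-ketoglutarate, ascorbate, Fe(II), NAD+ and FDH added; 50mM HEPES pH 7.5, 0.01% Tween-20. NADH fluorescence (340/450 nm) change over 30 min, room temperature.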

[2] = Vero cells viability qHTS for Zika virus inhibitors (AID 1347167)
Outline: (§1)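 Counter-screen for cytotoxicity of hits from NS2B-NS3 protease qHTS. Overnight-attached cells (2.5 x 10^5 cells/mL, DMEM/4% FBS) were dosed in titration, incubated 24 to 48 hours, then assayed by CellTiter Glo.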

[3] = HepG2 cells viability qHTS for Zika virus inhibitors (AID 1347168)
Outline: as §1

[4] = Tertiary RLuc qRT-PCR qHTS assay for Zika virus inhibitors (AID 1347169); also: nearly all actives have a fitted effect of over 55% in size; also: potency is read from the fitted curve at half-maximal effect
Outline: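 Orthogonal cell-based readout: luminescence measured 1-1.5 hrs after adding live-cell Renilla substrate to Vero cells that had been infected with ZIKV-RLuc (MOI 1-2) post-compound, incubated 48-72 hrs at 37 degrees C.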

[5] = HPAF-II Cancer Cell Toxicity qHTS against the NCATS CANVASS Library (AID 1347346); also: nearly all actives have a fitted effect of over 55% in size
Outline: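 HPAF-II cells were seeded at 1000 cells/well, allowed to settle for 4 h at 37 degrees C, then exposed to compounds in an 11-point series for 72 h. Viability was read by CellTiter-Glo luminescence.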

[6] = HPAF-II 24hr Apoptosis Induction qHTS against the NCATS CANVASS Library (AID 1347356)
Outline: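 HPAF-II cells (500/well) in DMEM + 10% FBS were treated with an 11-point compound series for 24 hours at 37 degrees C. Caspase-3/7 activity was then read by Caspase-Glo DEVD luminescence after 15 min.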

[7] = HEK293 18hr Apoptosis Induction qHTS against the NCATS CANVASS Library (AID 1347357)
Outline: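 Caspase-Glo 3/7 luminescence (15 min, room temperature) measured apoptosis after an 18-hour, 37 degrees C exposure of HEK293 cells (500 cells/well) to compounds in 11 points.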

[8] = HPAF-II 12hr Apoptosis Induction qHTS against the NCATS CANVASS Library (AID 1347358)
Outline: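 HPAF-II cells (500/well, DMEM + 10% FBS) were exposed to compounds for 12 hours at 37 degrees C. Caspase-3/7 activity was then read by Caspase-Glo 3/7 luminescence after 15 min at room temperature.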

[9] = HEK293 24hr Apoptosis Induction qHTS against the NCATS CANVASS Library (AID 1347359)
Outline: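 HEK293 cells (500/well, DMEM + 10% FBS) were exposed to compounds in an 11-point series for 24 hours at 37 degrees C, then caspase-3/7 activity was read by Caspase-Glo DEVD luciferase luminescence after 15 min.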

[10] = HPAF-II 18hr Apoptosis Induction qHTS against the NCATS CANVASS Library (AID 1347360)
Outline: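 Caspase-3/7 activation was measured with luminescent Caspase-Glo 3/7 reagent (15 min, RT) in HPAF-II cancer cells (500 cells/well). Before detection, cells had been treated for 18 h at 37 C with compounds (11 points).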

[11] = HEK293 12hr Apoptosis Induction qHTS against the NCATS CANVASS Library (AID 1347361)
Outline: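 HEK293 cells (500/well, DMEM + 10% FBS) were exposed to natural products across an 11-point series for 12 hours at 37 degrees C. Caspase-3/7 activity was then measured with DEVD luciferase luminescence after 15 min at room temperature.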

[12] = OV-KATE Cancer Cell Toxicity qHTS against the NCATS CANVASS Library (AID 1347345)
Outline: (§2)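 Toxicity is measured over 72 h of compound exposure at 37 degrees C under 5% CO2. Each well holds 1000 cells, pre-incubated for 4 hours before dosing across an 11-point range. CellTiter-Glo luminescence gives viability.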

[13] = UWB1.289 Cancer Cell Toxicity qHTS against the NCATS CANVASS Library (AID 1347347); also: nearly all actives have a fitted effect of over 60% in size
Outline: as §2

[14] = OV-SAHO Cancer Cell Toxicity qHTS against the NCATS CANVASS Library (AID 1347348); also: nearly all actives have a fitted effect of over 55% in size
Outline: as §2

[15] = Panc-1005 Cancer Cell Toxicity qHTS against the NCATS CANVASS Library (AID 1347349); also: nearly all actives have a fitted effect of over 60% in size
Outline: as §2

[16] = SW1088 Cancer Cell Toxicity qHTS against the NCATS CANVASS Library (AID 1347350); also: nearly all actives have a fitted effect of over 75% in size
Outline: as §2

[17] = U-118MG Cancer Cell Toxicity qHTS against the NCATS CANVASS Library (AID 1347351)
Outline: as §2

[18] = COV-362 Cancer Cell Toxicity qHTS against the NCATS CANVASS Library (AID 1347352)
Outline: (§3)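 Cells were seeded at 1000 per well and allowed to settle 4 hours at 37 degrees C before pin transfer of compounds as an 11-point series. Viability was read by CellTiter-Glo luminescence after 72 hours' exposure.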

[19] = A2780 Cisplatin Sensitive Ovarian Cancer Cell Toxicity qHTS against the NCATS CANVASS Library (AID 1347353); conditions: A2780 ovarian cancer viability, ATPLite luminescence, 72 h; at 46.1 µM (top of the series); also: nearly all actives have a fitted effect of over 60% in size
Outline: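 A2780 cisplatin-sensitive cells (750 per well) were seeded, left 4 h at 37 °C, then pin-dosed in an 11-point series. After 72 h at 37 °C/5% CO2, viability was measured as ATPLite luminescence.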

[20] = UWB1.289-WTBRCA1 Cancer Cell Toxicity qHTS against the NCATS CANVASS Library (AID 1347354)
Outline: as §3

SMILES: Cc1ccccc1CNc1ncnc2c1ncn2C1OC(CO)C(O)C1O (centres undefined)
- outcome [1]: inactive
- outcome [2]: inactive
- outcome [3]: inactive
- Potency [4]: inactive

SMILES: CN(C)CCC(c1ccc(Cl)cc1)c1ccccn1 (centres undefined)
- outcome [1]: inactive

SMILES: O=S(=O)(c1cccc2c(I)cccc12)N1CCCNCC1
- outcome [1]: inactive

SMILES: CCCCN(CC)c1nc(C)nc2c1c(C)cn2-c1c(C)cc(C)cc1C
- outcome [2]: inactive
- outcome [3]: inactive

SMILES: COc1cc(SC)ccc1C(=O)N1CCC(Cc2ccccc2)CC1
- outcome [1]: inactive

SMILES: O=C1NC(=O)/C(=C/c2ccc(-c3ccc(F)cc3O)o2)S1
- outcome [3]: inactive
- Potency [4]: inactive

SMILES: COC(=O)C1=C(C)NC(C)=C(C(=O)OC)C1c1cccc(NC(=O)NCCCN2CCC(c3cccc(OC)c3)CC2)c1
- outcome [2]: inactive

SMILES: O=c1cc(-c2ccccc2)oc2c(O)c(O)ccc12
- outcome [5]: inactive
- outcome [6]: inactive
- outcome [7]: inactive
- outcome [8]: inactive
- outcome [9]: inactive
- outcome [10]: inactive
- outcome [11]: inactive

SMILES: COc1ccc(/C=C/c2nc(NCCCN(C)C)c3ccccc3n2)cc1
- outcome [2]: inactive
- outcome [3]: inactive

SMILES: CN1CCN(c2cc3c(nn2)Oc2ccccc2N3C)CC1
- outcome [2]: inactive
- outcome [3]: inactive
- Potency [4]: inactive

SMILES: CN1CCC[C@H]1c1cccnc1
- outcome [1]: inactive

SMILES: CCN1/C(=C/C(C)=O)Sc2ccc(OC)cc21
- outcome [1]: inactive

SMILES: O=C(O)c1cc(O)c(O)c(O)c1
- outcome [12]: inactive
- outcome [5]: inactive
- outcome [13]: inactive
- outcome [14]: inactive
- outcome [15]: inactive
- outcome [16]: inactive
- outcome [17]: inactive
- outcome [18]: inactive
- outcome [19]: inactive
- outcome [20]: inactive
- outcome [6]: inactive
- outcome [7]: inactive
- outcome [8]: inactive
- outcome [9]: inactive
- outcome [10]: inactive
- outcome [11]: inactive

SMILES: Cn1c(=O)c2[nH]c(-c3ccccc3)nc2n(C)c1=O
- outcome [2]: inactive
- outcome [3]: inactive
- Potency [4]: inactive

SMILES: COc1cccc(C(=O)NCCN2CCN(c3ccc(Cl)cc3)CC2)c1
- outcome [1]: inactive

SMILES: CN1[C@@H](CC(=O)c2ccccc2)CCC[C@H]1C[C@H](O)c1ccccc1
- outcome [1]: inactive

SMILES: CN(C)c1nc2c(Br)c(Br)c(Br)c(Br)c2[nH]1
- outcome [1]: inactive

SMILES: Brc1c(Br)c(Br)c2n[nH]nc2c1Br
- outcome [1]: inactive

SMILES: Nc1ncnc2c1ncn2[C@@H]1O[C@H](COP(=O)(O)CP(=O)(O)OP(=O)(O)O)[C@@H](O)[C@H]1O
- outcome [1]: inactive

SMILES: NC[C@H]1O[C@@H](n2cnc3c(N)ncnc32)[C@H](O)[C@@H]1O
- outcome [1]: inactive

SMILES: OCC1O[C@H](O)C(Cl)C(O)C1O (some centres undefined)
- outcome [1]: inactive

SMILES: C=C[C@@H]1CN2CC[C@@H]1C[C@H]2[C@H](O)c1ccnc2ccc(OC)cc12
- outcome [2]: inactive

SMILES: O=C(O)CNC(=O)C(CS)Cc1ccccc1 (centres undefined)
- outcome [1]: inactive

SMILES: NC(N)=NC(=O)c1nc(Cl)c(N2CCCCCC2)nc1N
- outcome [1]: inactive

SMILES: O=C(c1cc(O)c(O)c([N+](=O)[O-])c1)c1ccccc1F
- outcome [3]: inactive

SMILES: COc1ccccc1N1CCN(CCCCNS(=O)(=O)c2cccc3c(N(C)C)cccc23)CC1
- outcome [1]: inactive

SMILES: CSc1ccccc1N1CCN(CCCCCC(=O)NC2CCCc3ccccc32)CC1 (centres undefined)
- outcome [1]: inactive

SMILES: NC(=O)C(=O)O
- outcome [1]: inactive
- outcome [2]: inactive
- outcome [3]: inactive
- Potency [4]: inactive

SMILES: Oc1cc2c(cc1O)CN(C(=S)NCCc1ccc(Cl)cc1)CCC2
- outcome [1]: inactive
- outcome [2]: inactive
- outcome [3]: inactive
- Potency [4]: 13.1 µM (active)

SMILES: COc1ccc(Br)cc1S(=O)(=O)NC(=O)/C=C/c1ccccc1Cc1ccc2ccccc2c1
- outcome [2]: inactive
- outcome [3]: inactive

SMILES: NCCNC(=O)c1ncsc1-c1cccc(F)c1
- outcome [1]: inactive

SMILES: OC[C@H]1O[C@@H](n2cnc3c(NC4CCCCC4)ncnc32)[C@H](O)[C@@H]1O
- outcome [1]: inactive

SMILES: c1ccc(-c2ccccn2)nc1
- outcome [1]: inactive

SMILES: O=C(Nc1cccc(C(=O)Nc2ccc(S(=O)(=O)O)c3cc(S(=O)(=O)O)cc(S(=O)(=O)O)c23)c1)Nc1cccc(C(=O)Nc2ccc(S(=O)(=O)O)c3cc(S(=O)(=O)O)cc(S(=O)(=O)O)c23)c1
- outcome [1]: inactive
- Potency [4]: inactive

SMILES: CC[C@@H](C)[C@H]1O[C@]2(CC[C@H]1C)C[C@@H]1C[C@@H](CC=C(C)[C@@H](O[C@H]3C[C@H](OC)[C@@H](O[C@H]4C[C@H](OC)[C@@H](O)[C@H](C)O4)[C@H](C)O3)[C@@H](C)C=CC=C3CO[C@@H]4[C@H](O)C(C)=C[C@@H](C(=O)O1)[C@]34O)O2
- outcome [1]: inactive
- Potency [4]: 3.7 µM (active)

SMILES: C[C@@H](CN1CCC(Cc2ccccc2)CC1)[C@@H](O)c1ccc(O)cc1
- outcome [1]: inactive

SMILES: S=c1[nH]c(-c2ccccc2)cn1-c1ccccc1
- outcome [2]: inactive
- outcome [3]: inactive
- Potency [4]: inactive
